Experimental data: PubChem BioAssay AID1159580 (chemical genetic matrix, 2015)
Several values for one entry are separate records, joined by “and”; a condition that tells them apart may be missing. Identical values can stand only once. The whole screen tested about 5,500 compounds, of which about 2,000 (36%) were called active. Another 18% or so got no clear call; they are omitted. Rule as the data show it: active = normalized growth mostly below about 0.91 (no sharp cut-off); inconclusive = no clear call, values can overlap the other calls; inactive = mostly above about 0.92. The list shows a part of the results.

Experiment: chemical genetic growth profiling, strain panel (AID 1159580);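 also: tested at 20 µM; growth read once vehicle control cultures reached saturation at 30 °C; 1 = growth at the plate median or of vehicle wells; lower values mean less growth of the strain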
Conditions: S. cerevisiae deletion strains, growth OD

Measured: normalized growth

C/C=C(/C)C(=O)O[C@@H]1[C@H](OC(C)=O)[C@@]2(CO)C(CC1(C)C)C1=CCC3[C@@]4(C)CC[C@H](O[C@@H]5O[C@H](C(=O)O)[C@@H](O[C@@H]6O[C@H](CO)[C@@H](O)[C@H](O)[C@H]6O)[C@H](O)[C@H]5O[C@@H]5O[C@H](CO)[C@@H](O)[C@H](O)[C@H]5O)[C@](C)(CO)C4CC[C@@]3(C)[C@]1(C)C[C@H]2O (some centres not stated)
inactive: locus YAL021C, strain ccr4, hits give low values 1.01 | locus YAL026C, strain drs2, hits give low values 0.983 | locus YAL030W, strain snc1, hits give low values 0.987 | locus YBL061C, strain skt5, hits give low values 0.983 | locus YBR009C, strain hhf1, hits give low values 0.938 | locus YBR021W, strain FUR4, hits give low values 0.989 | locus YBR023C, strain chs3, hits give low values 0.992 | locus YBR171W, strain sec66, hits give low values 0.996 | locus YBR229C, strain ROT2, hits give low values 1.01 | locus YBR231C, strain swc5, hits give low values 0.979 | locus YBR279W, strain paf1, hits give low values 0.989 | locus YCL011C, strain gbp2, hits give low values 0.986 | locus YCL016C, strain dcc1, hits give low values 0.994 | locus YCL029C, strain bik1, hits give low values 1.03 | locus YCL061C, strain MRC1, hits give low values 0.981 | locus YCL069W, strain vba3, hits give low values 0.987 | locus YCR088W, strain abp1, hits give low values 0.989 | locus YDL005C, strain med2, hits give low values 0.982 | locus YDL035C, strain GPR1, hits give low values 1.02 | locus YDL040C, strain nat1, hits give low values 0.973 | locus YDL074C, strain BRE1, hits give low values 0.999 | locus YDL101C, strain DUN1, hits give low values 1.02 | locus YDL185W, strain tfp1, hits give low values 1.02 | locus YDL192W, strain arf1, hits give low values 1.02 | locus YDR001C, strain nth1, hits give low values 0.981 | locus YDR069C, strain doa4, hits give low values 0.982 | locus YDR101C, strain arx1, hits give low values 1.01 | locus YDR137W, strain rgp1, hits give low values 0.975 | locus YDR159W, strain sac3, hits give low values 0.96 | locus YDR162C, strain NBP2, hits give low values 1.02 | locus YDR195W, strain ref2 0.929 | locus YDR297W, strain sur2, hits give low values 0.993 | locus YDR318W, strain mcm21, hits give low values 1.03 | locus YDR334W, strain swr1, hits give low values 0.985 | locus YDR335W, strain msn5, hits give low values 0.989 | locus YDR388W, hits give low values 1.02 | locus YDR392W, strain spt3, hits give low values 0.874 | locus YDR502C, strain sam2, hits give low values 1.02 | locus YEL003W, strain gim4, hits give low values 0.992 | locus YEL037C, strain rad23, hits give low values 0.991 | locus YEL061C, strain CIN8 (second series), hits give low values 0.987 | locus YEL061C, strain CIN8, hits give low values 1.01 | locus YER015W, strain faa2, hits give low values 0.983 | locus YER016W, strain bim1, hits give low values 0.991 | locus YER110C, hits give low values 1.03 | locus YER111C, strain swi4, hits give low values 0.968 | locus YER155C, strain BEM2 (second series), hits give low values 0.997 | locus YER155C, strain BEM2, hits give low values 0.999 | locus YER167W, strain BCK2, hits give low values 1.01 | locus YFR010W, strain ubp6, hits give low values 0.991 | locus YGL078C, strain dbp3, hits give low values 1.02 | locus YGL086W, strain mad1, hits give low values 1.03 | locus YGL167C, strain pmr1, hits give low values 0.987 | locus YGL173C, strain kem1, hits give low values 0.966 | locus YGL227W, strain vid30, hits give low values 0.982 | locus YGL240W, strain doc1, hits give low values 0.97 | locus YGL248W, strain PDE1, hits give low values 1.01 | locus YGL253W, strain hxk2, hits give low values 0.974 | locus YGR135W, strain pre9, hits give low values 1.01 | locus YGR252W, strain gcn5, hits give low values 0.965 | locus YHR013C, strain ard1, hits give low values 0.965 | locus YHR027C, strain rpn1, hits give low values 0.992 | locus YHR030C, strain SLT2, hits give low values 1.01 and 0.987 | locus YHR079C, strain IRE1 (second series), hits give low values 1.03 | locus YHR079C, strain IRE1, hits give low values 0.972 | locus YHR094C, strain hxt1, hits give low values 1.03 | locus YHR129C, strain ARP1, hits give low values 1.01 | locus YHR142W, strain chs7, hits give low values 1.01 | locus YHR200W, strain rpn10, hits give low values 1.01 | locus YIL066C, strain RNR3, hits give low values 1.01 | locus YIL073C, strain SPO22, hits give low values 1.15 | locus YIL125W, strain kgd1, hits give low values 1.02 | locus YIR030C, strain dcg1, hits give low values 1.03 | locus YJL092W, strain hpr5, hits give low values 0.989 | locus YJL095W, strain BCK1 (second series), hits give low values 0.992 | locus YJL095W, strain BCK1, hits give low values 1.02 and 0.969 | locus YJL115W, strain asf1, hits give low values 0.989 | locus YJL129C, strain trk1, hits give low values 0.984 | locus YJL134W, strain LCB3, hits give low values 1 | locus YJL154C, strain vps35, hits give low values 0.987 | locus YJL164C, strain tpk1, hits give low values 1.01 | locus YJL166W, strain qcr8, hits give low values 1 | locus YJL168C, strain set2, hits give low values 1.01 | locus YJL187C, strain SWE1 (second series), hits give low values 1.02 | locus YJL187C, strain SWE1, hits give low values 0.996 | locus YJR043C, strain POL32, hits give low values 0.99 | locus YJR066W, strain TOR1, hits give low values 1.01
